Screens deposited in PubChem by National Center for Advancing Translational Sciences (NCATS).
KB-3-1 cytotox = kills parental KB-3-1 adenocarcinoma cells; KB-3-1 viability, CellTiter-Glo ATP luminescence, 72 h; Potency, µM (doses to about 46.1 µM), usual class: cytotoxic; 400,000 tested, 1.4% active; AID 1347075; further: on the % scale 0 is the no-effect control and ±100 the full control effect; nearly all actives have a fitted effect of over 60% in size
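Cells are dispensed, compounds pinned in, plates held at 37 °C for 72 h, then CellTiter-Glo is added and luminescence read after 10 minutes. Cell line: parental KB-3-1 in phenol-red-free DMEM, 10% FBS.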
MCF10A rereplic = induces DNA re-replication in MCF 10a normal breast cells. MCF 10A DNA re-replication, Hoechst nuclear intensity, 48 h. Potency, µM (top dose mostly 46.1 µM), inactives show top-dose activity, positive = re-replication, hits mostly activators. 350,000 tested, 2.9% active. AID 624296; further: % of control where 0% means no effect; nearly all actives have a fitted effect of over 50% in size
KB-V1 MDR tox = KB-V1 MDR subline cytotoxicity | KB-V1 MDR cells viability, CellTiter-Glo, 72 h | Potency, µM (titrated, usually from 46.1 µM), hits mostly cytotoxic | 400,000 tested, 3.4% active | AID 1347076; further: on the % scale 0 is the no-effect control and ±100 the full control effect; nearly all actives have a fitted effect of over 60% in size
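KB-V1 cells (P-gp-expressing MDR subline of KB-3-1) in phenol-red-free DMEM with 10% FBS were exposed to library compounds over a concentration series for 72 h at 37 degrees C. Viability read by CellTiter-Glo luminescence; concentration-effect curves fitted after normalization.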
ELG1 repair inh = inhibitors of ELG1-dependent DNA repair in HEK293T cells; HEK293T ELG1-luciferase reporter, luminescence, 16 h; DNA damage induced by 5-fluorouridine; 330,000 tested, 2.3% active; AID 504467; Potency, µM (titrated, usually from 46.1 µM), inactives show top-dose activity change, negative = inhibition, most hits filed as inhibitors; further: on the % scale 0 is the no-effect control and ±100 the full control effect; nearly all actives have a fitted effect of over 55% in size
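Overnight (16 hr) co-exposure of 2,000 cells/well to 5-fluorouridine and compound at 37 °C preceded detection. Luciferase was quantified via ONE-Glo luminescence; loss of signal denotes inhibition.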
SW480 rereplic = inducers of DNA re-replication in SW480 colon cancer cells. SW480 DNA re-replication, Hoechst DNA content imaging, 48 h. Potency, µM (titrated, usually from 46.1 µM), for inactives: top-dose re-replication activation, hits mostly activators. 340,000 tested, 1.8% active; further: % of control where 0% means no effect; nearly all actives have a fitted effect of over 55% in size
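Treated cells incubate 48 hr (37 C, 5% CO2), are stained 40 min with Hoechst, and nuclear fluorescence is enumerated; a rise in nuclei with high DNA signal marks re-replication.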
* = called active by the depositor; [ ] = another dose, or the depositor's remark. Shown are actives, neighbours in structure and some others; about 8.2% of the full set was active somewhere. The call rests on the fitted dose curve; in most records, active means well fitted curve in the direction sought with a large enough effect; inconclusive means small, poorly fitted or top-dose-only effect, or another doubt; inactive means no such curve, though single readings can be large; an effect the other way counts as inactive or inconclusive. Potency means the concentration at half of the fitted maximal effect.

How did CC1(C)CC[C@]2(C(=O)n3ccnc3)CC[C@]3(C)[C@H](C(=O)C=C4[C@@]5(C)C=C(C#N)C(=O)C(C)(C)[C@@H]5CC[C@]43C)[C@@H]2C1 do in these assays?
KB-3-1 cytotox: inconclusive; MCF10A rereplic: 0.517µM*; KB-V1 MDR tox: inconclusive; SW480 rereplic: inconclusive

How did CC(C)(C)C1CCC2(CC1)C(C#N)=C(SCC(=O)Nc1ccccc1)NC(=O)C2C#N (centres undefined) do in these assays?
KB-3-1 cytotox: inconclusive; MCF10A rereplic: 9.2µM*; KB-V1 MDR tox: inactive; ELG1 repair inh: inconclusive; SW480 rereplic: inconclusive

What do the screens show for `Cc1noc(C)c1CSc1ccc2ccccc2n1`?
KB-3-1 cytotox: inactive; MCF10A rereplic: inconclusive; KB-V1 MDR tox: 20.6µM*; ELG1 repair inh: 22.3%; SW480 rereplic: -12.4%

How did Cc1[nH]c2ccccc2c1C(=O)C(C)OC(=O)c1ccc([N+](=O)[O-])o1 (centres undefined) do in these assays?
KB-3-1 cytotox: inconclusive; MCF10A rereplic: 23.1µM*; KB-V1 MDR tox: inconclusive; ELG1 repair inh: 1.1%; SW480 rereplic: inconclusive

How did Cc1[nH]c2ccccc2c1/C=C/c1ccnc2ccccc12 do in these assays?
KB-3-1 cytotox: 8.2µM*; KB-V1 MDR tox: 7.31µM*

Results for S=C(NCc1ccco1)Nc1cccc(Cl)c1Cl ?
KB-3-1 cytotox: inactive; MCF10A rereplic: 11.1%; KB-V1 MDR tox: inactive; ELG1 repair inh: 14.6µM*; SW480 rereplic: -2.0%

What do the screens show for `Cn1cc(Br)c(C(=O)Nc2sc3c(c2C#N)CCC3)n1`?
KB-3-1 cytotox: inactive; MCF10A rereplic: 7.3%; KB-V1 MDR tox: inactive; ELG1 repair inh: inconclusive; SW480 rereplic: 0.9%

How did O=C(Nc1ccccc1)N1CCCC(c2nc(-c3ccc(F)cc3)no2)C1 (centres undefined) do in these assays?
KB-3-1 cytotox: inactive; MCF10A rereplic: 1.4%; KB-V1 MDR tox: inconclusive; ELG1 repair inh: -5.0%; SW480 rereplic: 1.9%

How did O=C(C[C@@H]1C/C=C/CC[C@H](Cc2ccc(F)cc2)C(=O)O[C@H](c2ccccc2)CNC1=O)NCCO do in these assays?
KB-3-1 cytotox: inactive; MCF10A rereplic: 32.5%; KB-V1 MDR tox: inactive; ELG1 repair inh: -0.5%; SW480 rereplic: 3.8%

How did COc1cc(Nc2c3c(nc4ccccc24)CCC3)cc(OC)c1OC do in these assays?
KB-3-1 cytotox: 2.31µM*; MCF10A rereplic: 8.2µM*; KB-V1 MDR tox: 3.66µM*; ELG1 repair inh: -1.2%; SW480 rereplic: 13µM*

How did Cc1ccc(N2C(=O)CN(Cc3ccccc3)C2=S)cc1C do in these assays?
KB-3-1 cytotox: inactive; MCF10A rereplic: -1.1%; KB-V1 MDR tox: inactive; ELG1 repair inh: -1.6%; SW480 rereplic: -1.7%

What do the screens show for `C=C(C)COc1ccc2c(CC)cc(=O)oc2c1C`?
KB-3-1 cytotox: inconclusive; MCF10A rereplic: 11.9%; KB-V1 MDR tox: 20.6µM*; ELG1 repair inh: 5.2%; SW480 rereplic: -3.7%

What do the screens show for `CC(=O)NC(c1ccccc1)c1nc(-c2ccc(F)c(Cl)c2)cs1` (centres undefined)?
KB-3-1 cytotox: inactive; KB-V1 MDR tox: inactive

How did COc1ccc(/C=N/N=C2/NC(=O)C(CC(=O)O)S2)cc1OS(=O)(=O)c1ccccc1 (centres undefined) do in these assays?
KB-3-1 cytotox: inactive; MCF10A rereplic: -17.5%; KB-V1 MDR tox: inactive; ELG1 repair inh: 5.9%; SW480 rereplic: -3.8%

How did COc1cc(/C=N/Nc2nc(N3CCCCC3)nc(N3CCCCC3)n2)ccc1OC(=O)c1ccco1 do in these assays?
ELG1 repair inh: 6.1%

What do the screens show for `COC(=O)c1ccccc1NC(=S)N(Cc1ccc2c(c1)OCO2)Cc1cc2ccc(OC)cc2[nH]c1=O`?
KB-3-1 cytotox: inactive; MCF10A rereplic: 10.2%; KB-V1 MDR tox: inactive; ELG1 repair inh: 7.31µM*; SW480 rereplic: 16.5%

What do the screens show for `COc1cccc(-c2nc3nc(C)cc(C)n3c2NC2CCCC2)c1`?
KB-3-1 cytotox: inactive; KB-V1 MDR tox: inactive

How did CC(=O)c1cc2ccccc2c2ccccc12 do in these assays?
KB-3-1 cytotox: inactive; KB-V1 MDR tox: inactive

Results for CC(C)(C)c1cc[n+](C2=C([O-])c3ccccc3C(=O)/C2=N\S(=O)(=O)c2ccccc2)cc1 ?
KB-3-1 cytotox: inactive; MCF10A rereplic: 5.3%; KB-V1 MDR tox: inactive; ELG1 repair inh: 14.6µM*; SW480 rereplic: inconclusive
